Source: PubChem BioAssay (NCATS)

biological target: Glucocorticoid receptor (Homo sapiens) (UniProt P04150); assay: GR-GFP Redistribution (AID 450); settings: U2OS GR-GFP nuclear translocation, laser cytometry, 2 h; series mostly up to 20.6 µM
Potency means the concentration at half of the fitted maximal effect.

Glucocorticoid receptor (Homo sapiens), sequence (P04150 whole entry, looked up): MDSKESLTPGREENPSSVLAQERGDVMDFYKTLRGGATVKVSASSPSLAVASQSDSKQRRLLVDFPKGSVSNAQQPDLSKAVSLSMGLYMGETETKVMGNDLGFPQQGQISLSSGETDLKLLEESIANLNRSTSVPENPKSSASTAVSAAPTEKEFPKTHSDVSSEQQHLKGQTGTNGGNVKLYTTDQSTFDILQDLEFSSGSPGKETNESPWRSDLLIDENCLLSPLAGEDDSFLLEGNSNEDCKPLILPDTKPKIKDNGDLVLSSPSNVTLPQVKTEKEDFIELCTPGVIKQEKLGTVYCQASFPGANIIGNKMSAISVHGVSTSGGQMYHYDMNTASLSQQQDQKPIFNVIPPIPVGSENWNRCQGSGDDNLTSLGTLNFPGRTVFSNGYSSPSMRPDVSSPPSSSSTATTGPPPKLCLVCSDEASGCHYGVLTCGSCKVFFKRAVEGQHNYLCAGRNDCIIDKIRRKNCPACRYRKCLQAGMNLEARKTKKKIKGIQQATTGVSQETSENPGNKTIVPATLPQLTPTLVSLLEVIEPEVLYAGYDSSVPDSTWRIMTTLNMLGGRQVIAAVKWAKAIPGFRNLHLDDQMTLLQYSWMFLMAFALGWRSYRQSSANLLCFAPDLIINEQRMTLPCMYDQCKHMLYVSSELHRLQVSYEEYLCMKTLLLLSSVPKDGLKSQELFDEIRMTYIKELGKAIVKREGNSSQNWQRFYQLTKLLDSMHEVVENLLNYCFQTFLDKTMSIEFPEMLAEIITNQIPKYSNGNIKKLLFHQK

Potency, inactive:
CS(=O)(=O)c1ccc2nc(NC(NC(=O)c3ccco3)(C(F)(F)F)C(F)(F)F)sc2c1 > 20.6 µM
N#C/C(C(=O)NCc1ccccc1)=C1\SC(CCO)C(=O)N1c1ccccc1 (centres undefined) > 20.6 µM
Cn1c[n+](C)cc1/C=N/O > 20.6 µM
CC(C)c1[nH]c(=O)c(C#N)c2c1CSC(C)(C)C2 > 20.6 µM
Cc1cc(C)c(C#N)c(SCC(=O)NC2CC2)n1 > 20.6 µM
COC(=O)CC1SC(=O)NC1=O (centres undefined) > 20.6 µM
Cc1cc(=O)oc(C)c1C(=O)NC1CC(C)(C)NC(C)(C)C1 > 20.6 µM
COC(=O)CSc1nnc(C)c(=O)[nH]1 > 20.6 µM
O=c1[nH]cnc2cc(-c3ccccc3)sc12 > 20.6 µM
CCOC(=O)c1c(C)n(C)c2ccc(OC)c(NC(=O)CN3CCCCC3)c12 > 20.6 µM
CCN(CC)CCN1C(=O)C(=O)/C(=C(/O)c2c(C)[nH]c(C(=O)OC)c2C)C1c1ccco1 (centres undefined) > 20.6 µM
COc1cccc(C2C(C(=O)c3cc4ccccc4o3)=C(O)C(=O)N2CCN(C)C)c1OC (centres undefined) > 20.6 µM
CCNC(=O)N(C)c1nncnc1C(=O)NC > 20.6 µM
O=C(NCCO)C1(c2ccccc2)CCCC1 > 20.6 µM
O=C1C=C(O)CC(c2ccc(Cl)c(Cl)c2)C1 (centres undefined) > 20.6 µM
CCN(CC)S(=O)(=O)c1cccc2c(N(C)C)cccc12 > 20.6 µM
CCCCc1nc(N2CCOCC2)c(C#N)c2c1CCCC2 > 20.6 µM
Cc1ccc(C2/C(=C(/O)c3cnn(-c4ccccc4)c3C)C(=O)C(=O)N2CCN2CCOCC2)o1 (centres undefined) > 20.6 µM
Cc1ccc(C2CC(c3cccs3)n3nc(N)nc3N2)cc1 (centres undefined) > 20.6 µM
Cc1nc(SCC(N)=O)[nH]c(=O)c1Cc1ccc(OC(C)C)cc1 > 20.6 µM
NC(=O)c1cc(-c2ccccc2)nc(Oc2ccccc2)n1 > 20.6 µM
COc1ccccc1C(=O)Nc1cc(Cl)ccc1O > 20.6 µM
CN=C1c2c(-c3ccccc3)c3cc(OC)ccc3n2CCN1C > 20.6 µM
CCCCOC(=O)c1[nH]c(C)c(C(=O)OC)c1C > 20.6 µM
CCCC(=O)Nn1cnc2c(c1=O)C1(CCCC1)Cc1ccccc1-2 > 20.6 µM
OC(CCCN1CCC(O)(c2ccc(Cl)cc2)CC1)c1ccc(F)cc1 (centres undefined) > 20.6 µM
CCCc1nc2n[nH]c(N)c2c2c1CCCC2 > 20.6 µM
CC1(C)CC(N(Cc2ccco2)C(=O)Cc2ccccc2)CCO1 (centres undefined) > 20.6 µM
Cc1oc2nc(SCCCC(=O)NCCCO)nc(N)c2c1C > 20.6 µM
Cc1ccc(-n2nc3cc(Cl)c(NC(=O)c4ccco4)cc3n2)cc1 > 20.6 µM
CCCC1Cc2c(sc3nc(SC)nc(N)c23)CO1 (centres undefined) > 20.6 µM
COC(=O)C(NC(=O)c1ccccc1)(Nc1nc(C)cs1)C(F)(F)F (centres undefined) > 20.6 µM
Cc1cc(N2CCN(C3CCCC3)CC2)n2c(nc3ccccc32)c1C#N > 20.6 µM
COC(=O)c1ccc(=O)n(Cc2ccco2)c1 > 20.6 µM
CCCc1cc(NCCN2CCOCC2)n2c(nc3ccccc32)c1C#N > 20.6 µM
COc1cc(C2CC(C(F)(F)F)n3ncc(C(=O)O)c3N2)cc(OC)c1OC (centres undefined) > 20.6 µM
CCOC(=O)Cc1nnc(Nc2cccc(O)c2)c2ccccc12 > 20.6 µM
CN(C)c1nc2sc3c(c2c(=O)n1C)CC(C)(C)OC3 > 20.6 µM
Cc1cc(=O)oc(C)c1C(=O)N1CCN(Cc2ccc3c(c2)OCO3)CC1 > 20.6 µM
